From PubChem
Shown are actives, neighbours in structure and some others; about 7.8% of the full set was active somewhere.
HCMV antiviral: qHTS Assay for inhibitors of the human cytomegalovirus (HCMV); HFF cells, HCMV-luciferase reporter, 72 h; stronger effect = lower value; activity change, negative = inhibition, % at 57.5 µM; 410,000 tested, 4.5% active; AID 1259415, 2018; in the data active = activity change below about -60%; inconclusive = no clear call, values can overlap the other calls; inactive = above about -39%
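HFF cells seeded 16 h at 37C, treated with compounds, infected with luciferase-reporter HCMV at MOI 1 PFU/cell; luciferase read at 72 h post infection, normalized to buffer-only and Salinomycin controls.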
MARV entry inh: qHTS for inhibitors of binding or entry into cells for Marburg Virus; 300,000 tested, 1.8% active; Potency, µM (titrated, usually from 37.8 µM), for the others: top-dose activity change, negative = inhibition, actives largely listed as inhibitors; Marburg virus pseudotyped entry inhibition, cell reporter; calls by dose curve; tested in HEK293 cells; also: potency is read from the fitted curve at half-maximal effect
HCV inhibitor: qHTS Assay for Inhibitors of Hepatitis C Virus (HCV); Huh7.5.1 HCVcc-Cre infection, luciferase reporter, 44 h; Potency, µM (highest dose often 41.8 µM), inactives show at the top dose activity change, negative = inhibition, most hits filed as inhibitors; 340,000 tested, 3.4% active; active = well fitted inhibition curve with a large enough effect; inconclusive = small, poorly fitted or top-dose-only effect, or another doubt; inactive = no such curve, though single readings can be large or run the other way; also: potency is read from the fitted curve at half-maximal effect
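Antiviral activity was scored by luciferase reporter output from cells infected with HCVcc-Cre (~0.5 moi) in presence of compound, 44 h infection period, cells seeded 1,000/well 4 h prior.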
Lassa entry inh: qHTS for Inhibitors of binding or entry into cells for Lassa Virus. Lassa virus pseudotype entry inhibition, cell reporter. Potency, µM (highest dose often 37.9 µM), without a hit: top-dose activity change, negative = inhibition, usual class: inhibitors. 300,000 tested, 1.2% active; calls by dose curve; tested in HEK293 cells; also: potency is read from the fitted curve at half-maximal effect; nearly all actives have a fitted effect of over 50% in size
Vaccinia mCherry: qHTS for Stage-Specific Inhibitors of Vaccinia Orthopoxvirus: mCherry Reporter Primary qHTS | Vaccinia virus mCherry reporter infection, fluorescence | Potency, µM (highest dose often 36.5 µM), without a hit: at the top dose activity change, negative = inhibition, usual class: inhibitors | 310,000 tested, 0.63% active; calls by dose curve; tested in A549 cells; also: potency is read from the fitted curve at half-maximal effect; nearly all actives have a fitted effect of over 35% in size
Vaccinia Venus: qHTS for Stage-Specific Inhibitors of Vaccinia Orthopoxvirus: Venus Reporter Primary qHTS. Vaccinia virus Venus reporter expression, fluorescence. Potency, µM (doses to about 36.5 µM), for the others: at the top dose activity change, negative = inhibition, actives largely listed as inhibitors. 330,000 tested, 0.46% active. AID 720580, 2013; calls by dose curve; tested in A549 cells; also: potency is read from the fitted curve at half-maximal effect; nearly all actives have a fitted effect of over 30% in size
Active calls of the source: *; [ ] = dose if it differs, or a comment. % is scaled to controls: 0 for no effect and ±100 for the full control effect.

`CC(C)OC(=O)[C@H](C)NC(=O)N1CCc2nc(COc3ccccc3)c3c(c2C1)CO[C@@H](C)C3` gave MARV entry inh -36%[14.2 µM].
`Fc1ccc(N=Cc2ccc[nH]2)cc1` gave HCMV antiviral -29, MARV entry inh 4%[46.1 µM], HCV inhibitor 10%, Lassa entry inh 18%, Vaccinia mCherry -7% and Vaccinia Venus -9%.
Cc1ccc(-c2c[n+](Cc3ccc(Cl)cc3)c3n2CCC3)cc1 was read as HCMV antiviral -79*, MARV entry inh -24%, HCV inhibitor -12%, Lassa entry inh inconclusive, Vaccinia mCherry inactive and Vaccinia Venus -14%.
`CCc1ccc(NC(=O)CCn2cnc3ccccc3c2=O)cc1` gave HCMV antiviral 37, Lassa entry inh -9%[46.1 µM], Vaccinia mCherry -10% and Vaccinia Venus -4%.
Cc1cc(C2=NNC(=Nc3ccccc3)SC2)c(C)n1C was read as HCMV antiviral 31 and HCV inhibitor inconclusive.
Screening Cn1c(=O)c2c(ncn2CCOc2cccc(Br)c2)n(C)c1=O returned HCMV antiviral -71* and HCV inhibitor inconclusive.
NNC(=O)c1sc(-c2ccccc2)cc1N was read as HCMV antiviral 54, MARV entry inh 9%[46.1 µM], HCV inhibitor 24%, Vaccinia mCherry -27% and Vaccinia Venus -21%.
`CN(Cc1nc2ccccc2c(=O)[nH]1)C(=O)c1cccc(S(=O)(=O)N2CCCCCC2)c1` gave HCMV antiviral 49 and HCV inhibitor -17%.
`CC(=O)c1ccc2c3c(cccc13)CC2` gave HCMV antiviral 13, MARV entry inh 17%[46.1 µM], HCV inhibitor -15%, Lassa entry inh -2%, Vaccinia mCherry inactive and Vaccinia Venus -9%.
Screening CC(=O)Nc1cc([N+](=O)[O-])cc(NC(C)=O)c1NC(C)=O returned Vaccinia mCherry 11% and Vaccinia Venus -7%.
`COc1c(N2CCN(C(=S)NCc3ccccc3)C(C)C2)c(F)cc2c(=O)c(C(=O)O)cn(C3CC3)c12` (centres undefined) gave HCMV antiviral -67*, MARV entry inh -23%, HCV inhibitor 10µM*, Lassa entry inh 11% and Vaccinia Venus 13µM*.
Screening O=C1C2C(c3ccccc3)CC=CC2[C@H](c2ccc(C(F)(F)F)cc2)N1Cc1ccccc1 (some centres undefined) returned HCMV antiviral -85*, HCV inhibitor -18%, Vaccinia mCherry -20% and Vaccinia Venus inconclusive.
Screening CC(=O)OCc1c(-c2ccccc2)c2cc([N+](=O)[O-])ccc2n1C returned HCMV antiviral -77*, MARV entry inh -28%[46.1 µM], HCV inhibitor 13µM*, Lassa entry inh 19%[46.1 µM], Vaccinia mCherry -14% and Vaccinia Venus -20%.
Screening CC(C)c1ccc(/C=C/C(=O)NC(=S)NN2CCOCC2)cc1 returned HCMV antiviral -98* and HCV inhibitor 4%.
COc1ccccc1C=NN=C(NN=Cc1ccccc1OC)NN=Cc1ccccc1OC was read as HCMV antiviral 26, MARV entry inh inconclusive, HCV inhibitor 13µM*, Lassa entry inh 13µM*, Vaccinia mCherry inconclusive and Vaccinia Venus inconclusive.
For CCCNC(=O)c1ccc(-n2c(-c3ccccc3)cc3c2CCC(C)C3)cc1 (centres undefined) the results were HCMV antiviral -99*, Lassa entry inh inconclusive, Vaccinia mCherry -28% and Vaccinia Venus -26%.
For CCOC(=O)c1ccc(N2C(=O)c3n[nH]c(C)c3C2c2cccnc2)cc1 (centres undefined) the results were HCMV antiviral 5, MARV entry inh -8%, HCV inhibitor -15%, Lassa entry inh -16%, Vaccinia mCherry -3% and Vaccinia Venus 2%.
Screening CC(C)N1CCc2c(sc(NC(=O)c3ccc(S(=O)(=O)N4CCc5ccccc54)cc3)c2C(N)=O)C1 returned HCV inhibitor 11µM*, Vaccinia mCherry -20% and Vaccinia Venus -23%.
For COc1ccc(O)cc1 the results were HCMV antiviral 14, HCV inhibitor 0.79µM*, Vaccinia mCherry 27% and Vaccinia Venus 21%.
`Cc1ccc(-n2c(SCc3nc(-c4ccc(Cl)cc4)no3)nnc2-c2ccncc2)cc1` gave HCMV antiviral -23, MARV entry inh inconclusive, Lassa entry inh -18%[46.1 µM], Vaccinia mCherry -7% and Vaccinia Venus 2%.
For NC(CSCc1cccc(Br)c1)C(=O)O (centres undefined) the results were HCMV antiviral -65*, HCV inhibitor 7%, Vaccinia mCherry inactive and Vaccinia Venus -9%.
`C[C@@H]1CC[C@H]2C(=O)O[C@@H](Cc3ccccc3)CN2[C@H]1c1ccc(Br)cc1` gave MARV entry inh 7%[14.2 µM].
Screening COCC(=O)Nc1nc(-c2ccc(-c3ccccc3)cc2)cs1 returned HCMV antiviral 5, MARV entry inh 4%, HCV inhibitor inconclusive, Lassa entry inh inconclusive, Vaccinia mCherry -31% and Vaccinia Venus inconclusive.
CCN1C(=O)C(CC(=O)Nc2ccc(Br)cc2)N(CCCc2ccccc2)C1=S (centres undefined) was read as HCMV antiviral inconclusive, MARV entry inh inconclusive, HCV inhibitor inconclusive, Lassa entry inh 13µM* and Vaccinia Venus inconclusive.
CCOC(=O)N1CCN(S(=O)(=O)c2ccc(C(=O)NNc3nc4ccc(Cl)cc4s3)cc2)CC1 was read as MARV entry inh 18µM*, HCV inhibitor 7.1µM*, Lassa entry inh inconclusive, Vaccinia mCherry inconclusive and Vaccinia Venus inconclusive.
